A short description of this test: Primary qHTS for inhibitors of SARS-S pseudo-typed particle cell entry (AID 1479145). Also: nearly all actives have a fitted effect of over 45% in size. The settings on record: SARS-S pseudotyped particle cell entry, luciferase reporter; series mostly up to 57.1 µM. In general terms: In qHTS, concentration-response curves come from the screen itself.

Results filed as inconclusive are left out. Where a call stands in place of a potency, no number is given. The source made the active and inactive calls. Calls follow the shape of the full dose curve.
Potency is read from the fitted curve at half-maximal effect.

As to `O=C1C(=O)c2ccccc2C(O)=C1C1CCC(c2ccc(Cl)cc2)CC1` (configuration not stated), the Potency was 0.891 µM (active).
As for `CCCCC1=NC2(CCCC2)C(=O)N1Cc1ccc(-c2ccccc2-c2nn[nH]n2)cc1`, the entry is “inactive”; as for `OC(Cn1cncn1)(Cn1cncn1)c1ccc(F)cc1F`, “inactive”.
Turning to `CC1=C(C(=O)O)N2C(=O)[C@@H](NC(=O)[C@H](N)c3ccc(O)cc3)[C@H]2SC1`, the Potency result is “inactive”.
The result for `CC1=NS(=O)(=O)c2cc(Cl)ccc2N1` reads “inactive”.
The result for `Nc1cc(-c2ccncc2)c[nH]c1=O` reads “inactive”; that for `NCCCC(O)(P(=O)(O)O)P(=O)(O)O`, “inactive”.
The result for `Cc1cnc(C(=O)NCCc2ccc(S(=O)(=O)NC(=O)NC3CCCCC3)cc2)cn1` reads “inactive”; that for `Cc1onc(-c2c(Cl)cccc2Cl)c1C(=O)N[C@@H]1C(=O)N2[C@@H]1SC(C)(C)[C@@H]2C(=O)O`, “inactive”.
In the case of `CCOC(=O)c1ncn2c1CN(C)C(=O)c1cc(F)ccc1-2`, the Potency result is “inactive”.
The result for `CCn1cc(C(=O)O)c(=O)c2cc(F)c(N3CCNCC3)cc21` reads “inactive”.
Regarding `CC(C)Oc1ccc2c(=O)c(-c3ccccc3)coc2c1`, the Potency result is “inactive”.
As for `C[C@@H](O)[C@H]1C(=O)N2C(C(=O)O)=C(S[C@@H]3CN[C@H](C(=O)N(C)C)C3)[C@H](C)[C@H]12`, the entry is “inactive”; as for `Cc1ccc(C)c(OCCCC(C)(C)C(=O)O)c1`, “inactive”; as for `CC[C@@]1(c2ccccc2)NC(=O)N(C)C1=O`, “inactive”.
Take `CCCN(CCC)S(=O)(=O)c1ccc(C(=O)O)cc1`: the Potency entry is “inactive”.
For `Cc1cn([C@H]2C=C[C@@H](CO)O2)c(=O)[nH]c1=O`, the Potency result was “inactive”.
The result for `Nc1nc2c(ncn2COCCO)c(=O)[nH]1` reads “inactive”; that for `C[C@](N)(Cc1ccc(O)c(O)c1)C(=O)O`, “inactive”.
Regarding `O=P(O)(O)C(O)(Cc1cccnc1)P(=O)(O)O`, the Potency result is “inactive”.
The result for `O=C(C1CCCCC1)N1CC(=O)N2CCc3ccccc3C2C1` (configuration not stated) reads “inactive”.
In the case of `O=C1c2c(O)ccc(O)c2C(=O)c2c(NCCNCCO)ccc(NCCNCCO)c21`, the Potency entry is “inactive”.
As for `CC1(C)O[C@@H]2[C@@H](CO[C@@]3(COS(N)(=O)=O)OC(C)(C)O[C@@H]23)O1`, the entry is “inactive”; as for `O=C(OC1C[C@H]2CC[C@@H](C1)[N+]21CCCC1)C(O)(c1ccccc1)c1ccccc1` (some centres not stated), “inactive”.
As for `CCC1(c2ccccc2)C(=O)NCNC1=O`, the entry is “inactive”; as for `O=C1Cc2cc(CCN3CCN(c4nsc5ccccc45)CC3)c(Cl)cc2N1`, “inactive”.
With `CC(=O)N[C@@H](CS)C(=O)O`, the Potency result was “inactive”.
The result for `CN1CCN(CCCN2c3ccccc3Sc3ccc(Cl)cc32)CC1` reads 22.4 µM (active); that for `O=C(O)COCCN1CCN(C(c2ccccc2)c2ccc(Cl)cc2)CC1` (configuration not stated), “inactive”.
As for `CCOC(=O)N1CCC(=C2c3ccc(Cl)cc3CCc3cccnc32)CC1`, the entry is “inactive”.
As for `Cc1ncc([N+](=O)[O-])n1CCO`, the entry is “inactive”.
`Nc1[nH]c(=O)ncc1F`: the Potency result is “inactive”.
For `CN(C)CCCN1c2ccccc2CCc2ccc(Cl)cc21`, the Potency was 28.2 µM (active).
Take `Cc1ccc2c(n1)Oc1ccc(C(C)C(=O)OCC(=O)N(C)C)cc1C2` (configuration not stated): the Potency entry was “inactive”.
The result for `CCN(CC)CCNC(=O)c1cc(Cl)c(N)cc1OC` reads “inactive”; that for `OCCN1CCN(CCCN2c3ccccc3Sc3ccc(Cl)cc32)CC1`, 14.1 µM (active).
`CN(C)/N=N/c1nc[nH]c1C(N)=O`: the Potency entry was “inactive”.

Source of the values: PubChem BioAssay (NCATS).
